Screens: PubChem BioAssay, several laboratories
Shown are actives, neighbours in structure and some others; about 2% of the full set was active somewhere.
CF NFkB block: blocks PAF-induced NF-kB reporter in cystic fibrosis cells; KKLEB NF-kB-GFP reporter, GFP fluorescence overnight; inhibition, % at 5 µM; actives 0.86% (n = 360,000);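 active = at least 50% inhibition at 5 µM, scaled per plate between neutral and stimulator controls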;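 note: PAF is a Pseudomonas aeruginosa culture filtrate used as stimulus; plate controls were PAF-stimulated DMSO wells for no effect and unstimulated DMSO wells for full effect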
PAX8 inh HTS: inhibitors of PAX8 transcriptional activity in RMG-I cells. RMG-I TPO-luciferase reporter, SteadyGlo, 24 h. inhibition, % at 12.6 µM. actives 1.2% (n = 360,000). AID 652154;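 active = mean replicate inhibition at least 60% with every replicate also reaching 60%; inconclusive = only one of the two criteria is met; inactive = mean below 60% and not all replicates reaching 60%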;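 note: luciferase light reporting Pax8 driven TPO promoter activity; plate controls were median of neutral control wells for no effect and mitoxantrone controls for full effect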
KKLEB cytotox: CF airway cell cytotoxicity counter-screen; KKLEB CF airway cells viability, ATPlite luminescence, overnight; hits give low values; cells stimulated with P. aeruginosa culture filtrate; activity change (cytotoxicity), % at 5 µM; actives 0.36% (n = 360,000); AID 602141;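 active = corrected activity change at or below -50% at 5 µM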
EWS-Fli inh: EWS/Fli transcriptional activity inhibition. actives 0.67% (n = 350,000). AID 651661. A673 NR0B1-luciferase reporter, viability-normalised. inhibition, % at 12.6 µM;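 active = mean inhibition of at least 50% after viability correction, with every replicate also passing that limit; inconclusive = mean reaches 50% but only one of two replicates passes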;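 note: firefly luciferase signal divided by Alamar Blue viability fluorescence both relative to DMSO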
Shn3 3UTR inh: Schnurri-3 reporter inhibition in Clone20 osteoblasts; Clone20 osteoblast Shn3 3'UTR firefly luciferase, 24 h; actives 0.52% (n = 360,000); inhibition, % at 12.5 µM;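 active = mean inhibition of at least 75% with every replicate also reaching 75%; inconclusive = mean inhibition at least 75% but some replicate below; inactive = mean inhibition below 75%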;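 note: 0% = median of neutral control wells and 100% = pilot-screen positive control compound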
LGR2 inh: inhibitors of bursicon-induced Drosophila LGR2 receptor cAMP signaling. actives 0.35% (n = 380,000). inhibition, % at 9.99 µM. HEK293 LGR2, CRE-luciferase, bursicon-stimulated, 4 h;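 active = drop in luminescence signal, shown as inhibition above about 50% in the replicate tests, limit read from the data, passing the limit was not always enough; inconclusive = probably only some replicates passing the limit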;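 note: agonist challenge used bursicon conditioned medium at about half maximal strength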
Starred values were filed as active, the others as inactive; ? = inconclusive; · = no result shown; ! = not active in a repeat.

SMILES | CF NFkB block | PAX8 inh HTS | KKLEB cytotox | EWS-Fli inh | Shn3 3UTR inh | LGR2 inh
C[C@@H]1CN([C@@H](C)CO)C(=O)Cc2cc(NS(=O)(=O)c3cccs3)ccc2O[C@@H]1CN(C)C | · | -16 | · | 0 | · | 32
CC(=O)N(C)C[C@@H]1Oc2cc(C#Cc3cccnc3)ccc2S(=O)(=O)N([C@@H](C)CO)C[C@H]1C | · | · | · | -3 | · | -1
COc1cccc(-c2cc(NC=O)c3ncc(-c4cc(OC)c(OC)c(OC)c4)n3c2)c1 | 46 | 26 | -19 | 53* | 10 | -17
Cc1cccc(-n2cc(-c3ccccc3)c3c(N4CCOCC4)ncnc32)c1 | 94* | 68* | -92* | -10 | 25 | 13
CO[C@@H]1CN(C)C(=O)c2cc(NS(C)(=O)=O)ccc2OC[C@@H](C)N(C(=O)C2CCCCC2)C[C@H]1C | · | -1 | · | -9 | · | -19
O=C(Nc1ccccc1N1CCOCC1)c1ccc([N+](=O)[O-])o1 | 4 | 51 | -20 | · | -12 | 7
N#C[C@H]1[C@H](c2ccc(C#CC3CCCCC3)cc2)[C@@H](CO)N1S(=O)(=O)c1ccccc1 | · | 68* | · | 9 | · | 23
O=c1[nH]cnc2c1nnn2C1OC(CO)C(O)C1O (centres undefined) | 6 | · | -7 | -11 | -39 | -10
C[C@@H]1CCCCO[C@@H](CN(C)Cc2ccc(Cl)c(Cl)c2)[C@@H](C)CN([C@H](C)CO)C(=O)c2cc(NS(=O)(=O)c3ccccc3)ccc2O1 | · | -2 | · | -12 | · | 22
COCC(=O)Nc1ccc2c(c1)C(=O)N(C)C[C@@H](OC)[C@H](C)CN(C(=O)Cc1cccnc1)[C@H](C)CO2 | · | · | · | 6 | · | -13
C[C@@H]1CN([C@H](C)CO)C(=O)Cc2cc(NC(=O)Nc3ccc(F)cc3)ccc2O[C@@H]1CN(C)Cc1ccc(Cl)c(Cl)c1 | · | 109* | · | -21 | · | -15
COc1ccc(/C=C2/SC(=S)N(CCCC(=O)Nc3cccc(O)c3)C2=O)cc1 | -17 | 77* | 1 | -3 | 3 | -1
CC1Sc2ccc(S(=O)(=O)N3CCC(C(=O)Nc4cccc(Cl)c4)CC3)cc2NC1=O (centres undefined) | 7 | 29 | 14 | · | 90* | 1
C[C@@H]1CN([C@@H](C)CO)C(=O)c2cccc(NS(=O)(=O)c3ccccc3)c2O[C@H]1CN(C)CC1CC1 | · | 4 | · | 10 | · | -3
CS(=O)(=O)c1nc(-c2ccc(Br)cc2)cc(-c2ccccc2)c1C#N | 80* | · | -66* | · | 98* | ·
CC(/C=C1\SC(=O)N(CC(=O)Nc2ccc(O)cc2)C1=O)=C\c1ccccc1 | -23 | 87* | 24 | 12 | -5 | 17
Cc1noc(C)c1S(=O)(=O)Nc1ccc2c(c1)CC(=O)N([C@@H](C)CO)C[C@@H](C)[C@@H](CN(C)S(=O)(=O)c1ccccc1)O2 | · | -18 | · | -6 | · | 4
C[C@@H]1CN([C@H](C)CO)C(=O)CCCn2nncc2CO[C@@H]1CN(C)Cc1cccnc1 | · | · | · | -1 | · | -6
C[C@@H]1CCCCO[C@H](CN(C)Cc2ccc3c(c2)OCO3)[C@H](C)CN([C@H](C)CO)C(=O)c2cc(NC(=O)Nc3ccc(C(F)(F)F)cc3)ccc2O1 | · | -22 | · | 9 | · | 1
C[C@H](O)C#Cc1ccc([C@@H]2[C@@H](CO)N3CCCCN(S(=O)(=O)c4ccccc4)C[C@@H]23)cc1 | · | 16 | · | 1 | · | 12
C[C@H]1CCCCO[C@@H](CN(C)C(=O)NC2CCCCC2)[C@@H](C)CN([C@@H](C)CO)C(=O)c2cc(NC(=O)Nc3ccc(C(F)(F)F)cc3)ccc2O1 | · | 88* | · | 3 | · | 20
COCCOC(=O)c1[nH]c2c(c1C)C(=O)CC(c1cc(OC)c(OC)c(OC)c1)C2 (centres undefined) | -16 | 8 | -5 | 15 | 79 | -12
CCOc1ccc(NC(=O)c2ccccn2)cc1 | -17 | 65* | -31 | 78* | 48 | 95*
COc1ccc(S(=O)(=O)Nc2ccc3c(c2)C(=O)N([C@H](C)CO)C[C@H](C)[C@@H](CN(C)Cc2ccc(C(F)(F)F)cc2)OCCCC[C@H](C)O3)cc1 | · | 104* | · | 6 | · | -4
COc1ccc(NC(=O)Nc2ccc3c(c2)C(=O)N([C@H](C)CO)C[C@H](C)[C@@H](CN(C)Cc2ccc(Cl)c(Cl)c2)OCCCC[C@@H](C)O3)cc1 | 22 | 74*! | -3 | 1 | 28 | -1
SMILES | CF NFkB block | PAX8 inh HTS | KKLEB cytotox | EWS-Fli inh | Shn3 3UTR inh | LGR2 inh
C[C@H]1CN([C@@H](C)CO)C(=O)c2cc(NS(=O)(=O)c3cn(C)cn3)ccc2O[C@@H]1CN(C)Cc1ccc(Oc2ccccc2)cc1 | · | · | · | -2 | · | -9
C/C(=N\Nc1ccc2nncn2n1)c1ccccn1 | -13 | 63* | 9 | 35 | 90* | -1
C[C@@H]1COC(=O)[C@H](Cc2ccc(F)cc2)CC/C=C/C[C@@H](CC(=O)N[C@@H](CO)Cc2ccccc2)C(=O)N1 | -1 | 5 | 20 | -20 | 5 | -12
O=C(C[C@@H]1C/C=C/CC[C@H](Cc2ccc(F)cc2)C(=O)OC[C@@H](Cc2ccccc2)NC1=O)N[C@H](CO)Cc1ccccc1 | 62* | 103* | -91* | ? | 54 | 26
COc1ccc2c(c1)N(C)/C(=C/c1cccc[n+]1C)S2 | -54 | 49 | 2 | 38 | 83 | -36
CO[C@@H]1CN(C)C(=O)c2ccc(NS(=O)(=O)c3cn(C)cn3)cc2OC[C@@H](C)NC[C@@H]1C | · | · | · | 1 | · | -2
C[C@@H](O)C#Cc1ccc([C@@H]2[C@H]3CN(C(=O)Nc4ccccc4)CCCCN3[C@H]2CO)cc1 | · | -9 | · | 2 | · | -3
CN(C)C(=S)SCC(=O)Nc1ccc(Cl)cc1Cl | -10 | -17 | -12 | 75* | -15 | -22
NC(=O)c1sc2nc3c(c(-c4cccs4)c2c1N)CCCCC3 | 91* | · | -51* | · | -5 | ·
C[C@@H]1CN([C@H](C)CO)C(=O)c2cc(NS(=O)(=O)c3cccs3)ccc2O[C@@H](C)CCCCO[C@@H]1CN(C)Cc1ccc(Cl)c(Cl)c1 | · | 80* | · | -4 | · | 1
N#Cc1ccc(-c2ccc(C3[C@@H]4CN(C(=O)Cc5ccccc5)C[C@H]3N4)cc2)cc1 (some centres undefined) | · | -12 | · | -8 | · | 33
CC(C)C#Cc1cnc2c(c1)C(=O)N([C@H](C)CO)C[C@H](C)[C@H](CN(C)C(=O)c1ccccc1F)O2 | · | 11 | · | -31 | · | 11
C[C@@H]1CN([C@H](C)CO)C(=O)c2cc(C3=CCCC3)cnc2O[C@H]1CN(C)Cc1ccccc1 | · | · | · | 12 | · | 14
COc1ccc(NC(=O)c2c(Nc3ccccc3)sc(C(=O)c3ccc(F)cc3)c2N)cc1 | 41 | 89* | -53* | · | 45 | ·
COc1cccc2c1C(=O)c1c(O)c3c(c(O)c1C2=O)CC(O)(C(C)=O)CC3OC1CC(O)C(O)C(C)O1 (centres undefined) | -310 | 8 | -4 | 22 | 80 | ·
COc1nc(-c2ccccc2)cc(-c2ccc3c(c2)OCO3)c1C#N | 26 | 10 | -23 | 59* | 5 | 4
